Screening data from PubChem.
Only some compounds are listed: those with a hit (about 2.3% of all), similar ones and a draw of the others.
ATXN2 expr inh: ATXN2 expression inhibition; Potency, µM (highest dose often 57 µM), inactives show at the top dose activity change, negative = inhibition, actives largely listed as inhibitors; HEK-293 ATXN2-luciferase reporter, luminescence, 24 h; hit rate 0.72% among 360,000; AID 1745845; further: on the % scale 0 is the no-effect control and ±100 the full control effect; nearly all actives have a fitted effect of over 55% in size
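ATXN2-luciferase reporter cells (luciferase flanked by upstream and downstream ATXN2 gene portions) were treated 24 h at 37 °C with compounds at up to 57 uM. SteadyGlo luminescence gave expression; GF-AFC fluorescence gave viability.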
TGFb SMAD3 inh: blocks TGF-b signaling | HepG2 CAGA-GFP TGF-b/SMAD3 reporter, GFP fluorescence, 18 h; TGF-beta stimulated, 500 pg/mL final | Potency, µM (top dose mostly 46.1 µM), inactives show at the highest dose activity, negative = inhibition, hits mostly inhibitors | hit rate 1.2% among 410,000; further: on the % scale 0 is the no-effect control and ±100 the full control effect; nearly all actives have a fitted effect of over 65% in size
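Read-out: total well GFP (ex488/em500-530) summed from mean per-cell fluorescence. Cells: HEPG2 CAGA-GFP, 1% FBS DMEM, 18 h at 37 degrees C with 500 pg/mL final TGF-beta. Unstimulated wells served as the full-inhibition control; stimulated DMSO wells = 0%.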
HepG2 viability: kills HepG2 cells in TGF-b inhibitor counter-screen. Potency, µM (doses to about 46.1 µM), for the others: top-dose activity change, negative = cytotoxicity, usual class: cytotoxic. HepG2 CAGA-GFP viability, ATP luminescence, 18 h. hit rate 0.76% among 410,000
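HepG2 CAGA-GFP cells (1000/well, DMEM with 1% FBS) received compound, then TGF-beta at 500 pg/mL final, and were incubated 18 hours at 37 degrees C. Viability was read by CellTiter-Glo luminescence. Media-only wells were set as complete cell-killing and DMSO as no toxicity.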
S2 tox: reduces viability in counter-screen for ATXN expression inhibitors | S2 cells (HEK-293 line with an ATXN2-luciferase reporter) viability, CellTiter-Fluor protease fluorescence, 24 h | AID 651635 | Potency, µM (titrated, usually from 56.7 µM), hits mostly cytotoxic | hit rate 0.49% among 400,000; further: nearly all actives have a fitted effect of over 40% in size
The depositor's hits bear a star; i = inactive; ? = inconclusive; · = no result given. The call rests on the fitted dose curve; in most records, active means well fitted curve in the direction sought with a large enough effect; inconclusive means small, poorly fitted or top-dose-only effect, or another doubt; inactive means no such curve, though single readings can be large; an effect the other way counts as inactive or inconclusive. Potency means the concentration at half of the fitted maximal effect.

SMILES	ATXN2 expr inh	TGFb SMAD3 inh	HepG2 viability	S2 tox
CC(C=CC1=C(C)CCCC1(C)C)=CC=CC(C)=CC(=O)Nc1ccc(O)cc1	49.8µM*	·	·	·
CCOC(=O)CCCC(=O)N1CCN(/[N+]([O-])=N/Oc2ccc([N+](=O)[O-])cc2[N+](=O)[O-])CC1	·	?	-105.1%	·
CC(C)c1csc(CN2CCN(Cc3ccc(F)cc3)C(CCO)C2)n1 (stereo not drawn)	-19.5%	3.55µM*	9.8%	i
Cc1ccc2c(C)ccnc2c1	·	?	-18.4%	·
CCCCc1c(-c2ccccc2OC)ncn1CCc1cccc(Cl)c1	0.0%	·	·	·
O=C(C[N+]12CCCc3cccc(c31)CCC2)c1ccccc1	·	?	-34.8%	·
CN1CCN(c2ncnc3c2ncn3[C@H]2CN(Cc3ccc(-c4ccccc4)cc3)C[C@@H](CO)O2)CC1	?	?	11.2µM*	?
CN(C)CCNc1ccc(CO)c2sc3ccc(O)cc3c(=O)c12	2.67µM*	14.1µM*	-23.5%	18.9µM*
CN1CCN(c2ccc(NC(=O)c3ccc(Oc4ccccc4)cc3)cc2)CC1	-22.2%	?	-30.6%	i
C/C(=N\NC(=O)c1ccc(-c2ccccc2)cc1)C1C(=O)c2ccccc2C1=O	?	12.6µM*	-89.3%	?
CC(C)CCNC(=S)Nc1ccc([N+](=O)[O-])cc1	?	?	-46.8%	?
CCOC(=O)/C=C/c1ccc2c(c1)S(=O)(=O)N(C1CCCC1)[C@H]2CC(=O)OCC	·	2.6%	0.4%	·
O=C(c1ccccc1C(F)(F)F)N1CCOc2c(cc(-c3nc4ccccc4s3)cc2OC2CCOC2)C1 (stereo not drawn)	·	·	·	i
CCCC1=Nc2cc(C(=O)NC3CCCC3)ccc2Sc2ccc(C)cc21	·	0.794µM*	-0.8%	·
O=C(C[n+]1cccc2cc(Cl)ccc21)c1ccc(Br)cc1	·	?	-53.0%	·
CCOc1cc(/C=N/Nc2cccc(C(=O)O)c2)ccc1OC(=O)c1ccccc1	14.1µM*	-2.5%	-12.0%	i
O=C(CCl)N(c1ccccc1)c1c[nH]c2ccccc12	?	8.91µM*	-99.8%	25.1µM*
CC(=NNC(=S)N1CCN(c2ccccn2)CC1)c1ccccn1	-22.4%	0.0%	1.9%	i
CC(C)c1ccc(Cn2ccc3c4c(N)nc(NC5CC5)nc4ccc32)cc1	24.3µM*	·	·	·
COc1ccc2[nH]c(=O)c(CN(CCN3CCCC3)C(=O)Nc3ccccc3Cl)cc2c1	4.6%	2.7%	-34.5%	i
C#CCOCCOCCOCCNc1nc(N2CCN(C(=O)CCCCCCCCCCNC(=O)[C@H](CCCCN)n3cc(CCCC(=O)O)nn3)CC2)nc(N2CCN(C(=O)CCCCCCCCCCNC(=O)[C@H](CCCN=C(N)N)n3cc(C[C@@H](C)CC)nn3)CC2)n1	?	?	-100.2%	28.2µM*
Cc1ccc(NC(=S)NC(C)CCc2ccccc2)cc1C (stereo not drawn)	-24.2%	?	-7.7%	i
CS(=O)(=O)N1CCN(/[N+]([O-])=N/Oc2ccc([N+](=O)[O-])cc2[N+](=O)[O-])CC1	·	?	-99.1%	·
CN(C)c1ccc(N=Nc2ccc(S(N)(=O)=O)cc2)cc1	42.3%	4.1%	-1.6%	i
CCc1ccccc1N1CC(c2nc3ccccc3n2CCC2CCCCC2)CC1=O (stereo not drawn)	?	?	10µM*	28.2µM*
SMILES	ATXN2 expr inh	TGFb SMAD3 inh	HepG2 viability	S2 tox
C#CCOCCOCCOCCNc1nc(N2CCN(C(=O)CCCCCCCCCCNC(=O)[C@H](CCCCN)n3cc(C[C@@H](C)CC)nn3)CC2)nc(N2CCN(C(=O)CCCCCCCCCCNC(=O)[C@H](CCCCN)n3cc(C[C@@H](C)CC)nn3)CC2)n1	22.4µM*	?	10µM*	12.6µM*
Cc1ccc(-c2[nH]ncc2/C=N/n2c(COc3ccccc3C)nc3ccccc3c2=O)cc1	28.2µM*	12.6µM*	5.62µM*	·
Cc1ccc(NC(=O)c2ccc(F)c(S(=O)(=O)NCCc3ccccc3)c2)cc1F	·	11.2µM*	10µM*	·
CCOC(=O)C1=C(C)N=c2s/c(=C/c3cccc([N+](=O)[O-])c3O)c(=O)n2C1c1ccc(OC)cc1OC (stereo not drawn)	-32.1%	7.2%	-7.9%	12.6µM*
O=c1[nH]cnc2n[nH]nc12	·	15.7%	20.8%	·
CO[C@H]1C[C@H](O[C@H]2[C@H](C)O[C@@H](O[C@@H]3/C(C)=C/C[C@@H]4C[C@@H](C[C@]5(C=C[C@H](C)[C@@H](C6CCCCC6)O5)O4)OC(=O)[C@@H]4C=C(C)[C@@H](O)[C@H]5OC/C(=C\C=C\[C@@H]3C)[C@]54O)C[C@@H]2OC)O[C@@H](C)[C@@H]1O	·	·	·	3.16µM*
CN(C)c1ccc(/C=C2/CCc3ccccc32)cc1	·	15.8µM*	-51.4%	·
CCOc1ccc(N2CC(c3nc4ccccc4n3CCCOc3ccccc3OC)CC2=O)cc1 (stereo not drawn)	?	-29.5%	-12.9%	17.8µM*
C=C1C=C(C(F)F)n2ncc(C(=O)NCc3ccc(Cl)cc3)c2N1	·	2.5%	-2.3%	·
Cc1ccc(NC(=O)c2cc(S(=O)(=O)N3CCCCCC3)ccc2F)cc1F	-13.4%	-11.5%	-3.5%	i
Nc1ncc(-c2ccccc2)c(-c2ccc(OCc3ccccc3)cc2O)n1	-7.0%	?	17.8µM*	i
CCOC(=O)c1c(NC(=O)COC(=O)c2ccccc2NC)sc(C(=O)N(C)C)c1C	31.6µM*	?	-7.6%	?
Cc1nc2nc(-c3ccc(F)cc3)cn2nc1C	·	0.3%	-19.0%	·
O=Nc1c(O)n(Cc2ccc(Cl)cc2)c2ccccc12	-16.0%	-14.7%	-57.3%	i
O=C(NNC(=O)c1ccccc1OCc1ccccc1)c1ccccc1O	?	0.0%	-11.5%	i
CCOc1ccc(/C=C/C(=O)c2cc(Br)ccc(=O)c2O)cc1	-14.5%	7.94µM*	-54.7%	·
Cc1cccc(C)c1NC(=O)c1nc(S(=O)(=O)Cc2ccccc2)ncc1Cl	?	11.2µM*	-177.9%	?
O=C1CC(c2nc3ccccc3n2CCCCOc2ccccc2)CN1c1ccccc1Cl (stereo not drawn)	?	?	-45.4%	28.2µM*
Nc1ncnc2c1c(-c1cccc(OCc3ccccc3)c1)cn2C1CC(CN2CCCC2)C1 (stereo not drawn)	30.6µM*	·	·	·
CN(C)CCNC(=O)/C(=C/c1ccc(-c2ccc(Cl)cc2)o1)NC(=O)c1ccccc1	-18.1%	?	15.8µM*	i
COc1ccc(C2=Nn3c(nnc3-c3ccccc3F)SC2)cc1OC1CCOC1 (stereo not drawn)	1.1%	-14.6%	1.3%	?
O=C(CCl)N=c1sccn1Cc1ccccc1Cl	?	11.2µM*	10µM*	·
CCC1C(=O)NCCN1Cc1ccc2c(c1)CN(Cc1cccn1-c1ccc(Cl)cn1)CCO2 (stereo not drawn)	·	·	·	i
O=C(Nc1cc(Sc2ccccn2)cc([N+](=O)[O-])c1)c1cccc(Cl)c1	?	11.2µM*	-69.3%	?
CC1=NN(c2ccccc2)C(=O)/C1=C/C=C/C=C/N(C)C	?	13.3%	-6.2%	14.1µM*
O=C(CN(c1cccc(C(F)(F)F)c1)S(=O)(=O)c1ccccc1)Nc1cccc(Cl)c1	?	?	-51.7%	?
COc1ccc(N(C(=O)c2snc(C(N)=O)c2N)C(C(=O)NC2CCCC2)c2cccs2)cc1OC (stereo not drawn)	-0.3%	2.0%	0.6%	i
